Compound activity: PubChem, National Center for Advancing Translational Sciences (NCATS)
The list is not random: actives were taken first. Their share in the collection is about 12%.
SARS PLP yeast: qHTS of Yeast-based Assay for SARS-CoV PLP. S. cerevisiae expressing SARS-CoV PLpro, growth rescue. Potency, µM (series often up to 32.9 µM), most hits filed as activators. actives 0.19% (n = 330,000); calls by dose curve; further: nearly all actives have a fitted effect of over 55% in size
Pf growth 48h: Primary qHTS for delayed death inhibitors of the malarial parasite plastid, 48 hour incubation; P. falciparum luciferase growth in erythrocytes, 48 h; Potency, µM (highest dose often 28.7 µM), actives largely listed as inhibitors; actives 5.9% (n = 310,000); AID 504832, 2011
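Compounds are pin-transferred into medium, infected erythrocytes (2% hematocrit, 0.1% parasitemia final) are added, and plates sit one parasite generation at 37 C in 5% CO2. Detection reagent is then added and luminescence measured.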
AmpC detergent: qHTS Inhibitors of AmpC Beta-Lactamase (assay with detergent); AmpC hydrolysis of nitrocefin, absorbance 480 nm, 0.01% Triton; actives 0.041% (n = 370,000); Potency, µM (titrated, usually from 114 µM), usual class: inhibitors; P00811; AID 485294, 2010; further: nearly all actives have a fitted effect of over 25% in size
Target sequence (P00811 whole entry, looked up): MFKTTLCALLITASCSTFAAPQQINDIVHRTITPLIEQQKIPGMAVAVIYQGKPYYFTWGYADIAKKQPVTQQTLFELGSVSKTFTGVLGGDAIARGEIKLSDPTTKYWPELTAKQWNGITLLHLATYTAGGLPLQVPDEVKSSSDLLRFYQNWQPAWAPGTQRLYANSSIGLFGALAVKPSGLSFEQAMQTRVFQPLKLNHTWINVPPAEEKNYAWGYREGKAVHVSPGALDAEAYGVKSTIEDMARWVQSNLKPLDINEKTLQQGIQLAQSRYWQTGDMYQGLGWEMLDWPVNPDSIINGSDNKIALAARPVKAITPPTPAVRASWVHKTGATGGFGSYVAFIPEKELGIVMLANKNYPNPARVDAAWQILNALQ
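20 mM phosphate pH 7.0 + 0.01% (detergent screen) or 0.0001% Triton X-100; 5.3 nM AmpC reagent; cpd preinc 15 min RT; nitrocefin (800 uM stock) to start; A480 q20 s × 4 min; Activity was normalised to no-enzyme and no-compound control wells.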
Pf growth 96h: Primary qHTS for delayed death inhibitors of the malarial parasite plastid, 96 hour incubation; Potency, µM (doses to about 28.7 µM), hits mostly inhibitors; actives 6.9% (n = 320,000); AID 504834, 2011; P. falciparum luciferase reporter growth, 96 h
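Infected RBCs, 2% Hct / 0.05% parasitemia final; luciferase-reporter P. falciparum; cpd 96 h, 37 C, 5% CO2; luciferase detection reagent; luminescence.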
Sm TGR block: qHTS Assay for the Inhibitors of Schistosoma Mansoni Peroxiredoxins; Potency, µM (series often up to 114 µM), most hits filed as inhibitors; actives 3% (n = 360,000); AID 485364, 2010; purified TGR, DTNB reduction, TNB absorbance 405 nm; further: nearly all actives have a fitted effect of over 60% in size
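First, TGR (20 nM dispensed) and NADPH were mixed with compound. Second, a 15 min room-temperature incubation followed. Third, further NADPH and then DTNB were added to start the reaction. Finally, TNB absorbance was monitored kinetically.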
AmpC no deterg: qHTS Inhibitors of AmpC Beta-Lactamase (assay without detergent); P00811; Potency, µM (top dose mostly 57.1 µM), actives largely listed as inhibitors; AmpC nitrocefin hydrolysis, absorbance 480 nm, 0.0001% Triton; actives 0.52% (n = 330,000); further: nearly all actives have a fitted effect of over 20% in size
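20 mM phosphate pH 7.0 + 0.01% (detergent screen) or 0.0001% Triton X-100; 5.3 nM AmpC reagent; cpd preinc 15 min RT; nitrocefin (800 uM stock) to start; A480 q20 s × 4 min; Activity was normalised to no-enzyme and no-compound control wells.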
Of the large screens only hits and unclear results are named; the others gave an inactive call. Unless noted, the call rests on the fitted dose curve; in most records, active means well fitted curve in the direction sought with a large enough effect; inconclusive means small, poorly fitted or top-dose-only effect, or another doubt; inactive means no such curve, though single readings can be large; an effect the other way counts as inactive or inconclusive.

Clc1ccc(-c2noc(CN(Cc3ccccn3)CC3CCCO3)n2)cc1 (stereo not drawn)	Pf growth 96h inconclusive
COc1ccc(C(=O)NC2CC2)cc1OC1CCN(Cc2ccccc2O)CC1	Pf growth 48h inconclusive
CCOc1ccc(C2C(C#N)=C(C)NC3=C2C(=O)c2ccccc23)cc1 (stereo not drawn)	Pf growth 96h 9.3µM (no result: Pf growth 48h)
CCN(CC(=O)Nc1ccc2c(c1)CCC2)Cc1nc2ccccc2c(=O)[nH]1	Sm TGR block 50µM
CCc1c(C)nc2c(C#N)c[nH]n2c1=O	Pf growth 96h 0.52µM
COc1cc(O)c(C(CC(=O)N2CCN(c3ccccc3)CC2)c2cc(OC)c(OC)c(OC)c2)c(OC)c1 (stereo not drawn)	Pf growth 48h 11.7µM, Pf growth 96h 10.4µM
Cc1c(/C(O)=C2/C(=O)C(=O)N(CCN3CCOCC3)C2c2cccs2)cnn1-c1ccccc1 (stereo not drawn)	Sm TGR block 35µM
COc1ccc(NC(=S)Nc2ccc3nc(C)c(C)nc3c2)cc1	Pf growth 96h inconclusive, Sm TGR block 22µM
CN1c2ccccc2-c2nc(SCC(=O)Nc3ccccc3)ncc2S1(=O)=O	none (no result: SARS PLP yeast, Pf growth 48h, Pf growth 96h, AmpC no deterg)
CCOc1cc(-c2noc(N)c2C(=O)OC)cc(OCC)c1OCC	Pf growth 96h 12µM
CC1CCCCN1C(=O)CN1C(=O)CSc2ccc(S(=O)(=O)N3CCOCC3)cc21 (stereo not drawn)	SARS PLP yeast inconclusive
Cc1ccnc(NC(c2ccsc2)c2ccc3ccc(C)nc3c2O)c1 (stereo not drawn)	Pf growth 48h inconclusive (no result: Sm TGR block)
COc1ccc(CNc2nc(SCc3ccccc3Cl)nc3ccccc23)cc1	none (no result: SARS PLP yeast, Pf growth 48h, Pf growth 96h, AmpC no deterg)
CCN(CC)c1ccc(C2NC(=O)NC(C)=C2C(=O)Nc2ccccc2)cc1 (stereo not drawn)	Pf growth 96h 2.6µM (no result: Pf growth 48h)
CC1Sc2ccc(S(=O)(=O)N3CCC(C(=O)NCc4ccc(Cl)cc4)CC3)cc2NC1=O (stereo not drawn)	Pf growth 48h 10µM
O=C(NCCc1ccccc1)C1CCN(Cc2cc3ccccc3n2Cc2ccccc2)CC1	none (no result: SARS PLP yeast, Pf growth 48h, Pf growth 96h, AmpC no deterg)
COc1ccc(NC(=O)CSc2ncc(-c3ccc(Cl)cc3)[nH]2)cc1OC	none (no result: SARS PLP yeast, Pf growth 48h, Pf growth 96h, AmpC no deterg)
CCN(CC(=O)Nc1c(F)cccc1F)C(=O)CCc1ccc(OC)cc1	none
COc1cc(C(=O)N2CCC(c3nc4ccccc4o3)CC2)cc(OC)c1OC	none (no result: SARS PLP yeast, Pf growth 48h, Pf growth 96h, AmpC no deterg)
Cc1sc(NC(=O)Cc2ccc3c(c2)OCO3)nc1-c1ccc2c(c1)CCN2C(=O)c1cccc(F)c1	Pf growth 48h inconclusive, Pf growth 96h 6.6µM
O=C(CSc1nccn1-c1ccc(F)cc1)Nc1ccc(OC(F)(F)F)cc1	none (no result: SARS PLP yeast, Pf growth 48h, Pf growth 96h, AmpC no deterg)
C=CCNC(=O)COC(=O)c1cccnc1Nc1ccccc1F	none
CCc1ccc(NC(=S)N2CCCCCCC2)cc1	AmpC detergent inconclusive
O=C(CCN1CCC(c2ccc(Cl)s2)=N1)c1ccc(Cl)s1	Sm TGR block inconclusive
CCN(CC)C(=O)COC(=O)c1ccc(C)c(NC(=O)c2ccco2)c1	Sm TGR block inconclusive
COc1cccc2c(=O)c(C(=O)O)c[nH]c12	none (no result: Pf growth 96h)
CCOc1ccccc1NC(=S)N1C2CCC1CC(NC(=O)NC13CC4CC(CC(C4)C1)C3)C2 (stereo not drawn)	Pf growth 48h inconclusive, Pf growth 96h inconclusive
OCc1cn(Cc2ccc(O)c3ncccc23)cn1	Pf growth 48h 5.22µM, Pf growth 96h 6.57µM, Sm TGR block inconclusive
O=C(Nc1ccccc1)N1CCC(C(=O)N(Cc2ccco2)Cc2cccs2)CC1	Pf growth 48h inconclusive, Pf growth 96h 1.7µM
CCCOc1ccc(CSC2=NCCN2)cc1[N+](=O)[O-]	Pf growth 48h 15µM, AmpC detergent inconclusive, Pf growth 96h inconclusive
CC(C)CC1c2[nH]c3ccccc3c2CCN1CCCn1cccn1 (stereo not drawn)	Pf growth 48h inconclusive, Pf growth 96h 13.1µM
CC(C)(C)c1ccc(S(=O)(=O)N2CCNC(=O)C2)cc1	none (no result: Pf growth 48h, AmpC detergent, Pf growth 96h, Sm TGR block)
O=C(CN(c1cccc(Cl)c1)S(=O)(=O)c1ccc(Cl)cc1)N1CCc2ccccc2C1	Pf growth 48h 12µM
CCCOc1ccc(CNC(=O)c2cc3ccccn3n2)cc1	none (no result: SARS PLP yeast, Pf growth 48h, Pf growth 96h, AmpC no deterg)
O=S(=O)(Nc1cccc(C(F)(F)F)c1)c1cccnc1	Pf growth 96h inconclusive
O=C(COc1ccc(Cl)cc1)NC1=NN(c2ccccc2)C(=O)C1	Pf growth 96h 8.3µM
Cc1ccc(CNC(=O)CCS(=O)(=O)Cc2ccc(C)cc2)cc1	none
C=CCn1c(SCC(=O)NC2CCCC2)nc2sc(C)cc2c1=O	Pf growth 96h 6.6µM
Cc1onc(-c2ccccc2Cl)c1C(=O)N1CCc2ccccc2C1	Pf growth 48h inconclusive, Pf growth 96h inconclusive (no result: SARS PLP yeast, AmpC no deterg)
CCn1nc(C(=O)Nc2nc(-c3ccccn3)cs2)c2ccccc2c1=O	Pf growth 48h 2.3µM, Pf growth 96h 2.6µM
